The text below walks through data of PubChem BioAssay (EPA / NIEHS).

“And” between values parts separate entries of the source, which are not always exact repeats. Equal entries are not always repeated. Records with an inconclusive call do not appear. The source holds several records for some structures; these can differ, active in one and inactive in another. The source made the active and inactive calls. The calls were made as follows: active = hit-call score of the fitted dose curve at least 0.9, where 1 is the maximum; inconclusive = response in the unintended direction; inactive = score below 0.9.

Estrogen receptor (Homo sapiens) + Estrogen receptor beta (Homo sapiens), sequence (P03372 whole entry, looked up, the tested form may be a part): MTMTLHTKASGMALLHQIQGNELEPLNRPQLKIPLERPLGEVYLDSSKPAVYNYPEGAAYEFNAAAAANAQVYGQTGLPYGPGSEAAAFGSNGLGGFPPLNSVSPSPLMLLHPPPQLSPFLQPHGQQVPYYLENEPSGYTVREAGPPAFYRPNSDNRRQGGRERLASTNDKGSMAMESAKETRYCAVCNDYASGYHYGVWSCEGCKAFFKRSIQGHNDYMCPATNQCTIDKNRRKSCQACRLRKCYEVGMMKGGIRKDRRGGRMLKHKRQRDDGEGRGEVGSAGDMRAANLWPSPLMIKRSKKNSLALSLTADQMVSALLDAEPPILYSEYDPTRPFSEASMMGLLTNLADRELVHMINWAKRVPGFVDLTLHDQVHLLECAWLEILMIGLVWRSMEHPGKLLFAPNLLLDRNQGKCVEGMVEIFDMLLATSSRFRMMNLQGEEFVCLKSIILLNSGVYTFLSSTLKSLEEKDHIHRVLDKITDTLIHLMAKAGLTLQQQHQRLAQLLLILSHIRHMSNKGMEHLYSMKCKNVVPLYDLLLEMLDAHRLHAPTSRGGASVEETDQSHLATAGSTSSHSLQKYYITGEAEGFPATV
Estrogen receptor (Homo sapiens) + Estrogen receptor beta (Homo sapiens), sequence (Q92731 whole entry, looked up, the tested form may be a part): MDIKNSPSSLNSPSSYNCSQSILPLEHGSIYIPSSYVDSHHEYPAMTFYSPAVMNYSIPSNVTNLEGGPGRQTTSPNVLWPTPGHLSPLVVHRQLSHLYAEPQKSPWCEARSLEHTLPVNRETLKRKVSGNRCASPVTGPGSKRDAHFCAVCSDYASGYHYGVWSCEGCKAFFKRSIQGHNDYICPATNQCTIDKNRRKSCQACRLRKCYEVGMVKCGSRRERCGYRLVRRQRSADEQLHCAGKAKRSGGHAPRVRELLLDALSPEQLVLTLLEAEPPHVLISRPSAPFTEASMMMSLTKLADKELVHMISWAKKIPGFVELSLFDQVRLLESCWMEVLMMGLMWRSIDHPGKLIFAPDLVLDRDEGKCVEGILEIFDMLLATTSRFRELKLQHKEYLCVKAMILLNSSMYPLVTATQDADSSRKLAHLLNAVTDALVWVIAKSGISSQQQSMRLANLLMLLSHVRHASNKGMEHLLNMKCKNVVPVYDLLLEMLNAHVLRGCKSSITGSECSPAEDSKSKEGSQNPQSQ

For the test, the target named is Estrogen receptor (Homo sapiens) + Estrogen receptor beta (Homo sapiens) (UniProt P03372+Q92731). Briefly: OT_ER_ERaERb_0480: Odyssey Thera (OT) 8-hour HEK293T Protein-Complementation Assay for Estrogen Receptor-alpha/-beta Heterodimer (AID 2283352). As for the experimental part:
OT_ER_ERaERb_0480 is a cell-based assay that uses HEK293T, a human kidney cell line, with measurements taken at 8 hours after chemical dosing in a 384-well plate.OT_ER_ERaERb_0480 is one of one assay component(s) measured or calculated from the OT_ER_ERaERb_0480 assay. It is designed to make measurements of protein fragment complementation, a form of binding reporter, as detected with fluorescence intensity signals by Protein-fragment Complementation technology.Data from the assay component OT_ER_ERaERb_0480 was analyzed into 1 assay endpoint. This assay endpoint, OT_ER_ERaERb_0480, was analyzed in the positive analysis fitting direction relative to DMSO as the negative control and baseline of activity. Using a type of binding reporter, measures of receptor for gain-of-signal activity can be used to understand the binding at the pathway-level as they relate to the gene ESR1 and ESR2. Furthermore, this assay endpoint can be referred to as a primary readout, because the performed assay has only produced 1 assay endpoint. To generalize the intended target to other relatable targets, this assay endpoint is annotated to the nuclear receptor intended target family, where the subfamily is steroidal.
Protein-fragment complementation assay, or PCA, is a method for the identification and quantification of protein-protein interactions. In the PCA, the proteins of interest ("bait" and "prey") are each covalently linked to fragments of a third protein (e.g. DHFR, which acts as a "reporter"). Interaction between the bait and the prey proteins brings the fragments of the reporter protein in close proximity to allow them to form a functional reporter protein whose activity can be measured. […] Fluorescent signal in the basal state of the assay is very low and is primarily punctuate and cytoplasmic. Modulation of this assay is quantified as an increase in mean fluorescence intensity in the nucleus (for agonists) or in the nucleus and cytoplasm (antagonists) relative to vehicle controls, and can be quantified on a high content imaging device or a laser scanning cytometer. The latter instrument is favored for this assay because of the rapid mode of data acquisition, the ability to acquire data from the entire cell population in a well (as opposed to a fraction of the well on the high content devices) and the larger dynamic range typically achieved with this instrument. To assess sensitivity of the ER alpha/ER beta LBD assay to ligand, cells were treated with the ER agonist 17- beta-estradiol (E2) in 10-point concentration- response format for 8 hours and monitored response on a laser scanning plate cytometer (Acumen eX3; TTP Lab Tech).
Consider `OC12N=C(c3ccccc3)SC1Cc1cc(Cl)ccc12` (configuration not stated), for which the result was inactive.

`CC[C@H](NC(=O)c1cc(F)ccc1NS(=O)(=O)c1cccc2cccnc12)c1ccccc1`: the result was inactive.

With `COc1cccc([C@H](O)C2CCN(CCc3ccc(F)cc3)CC2)c1OC`, the outcome was inactive.

Regarding `CC1=CC(=O)/C(=C(/C)O)C(=O)O1`, the outcome was inactive.

`O=c1ccc2ccccc2o1`: the outcome was inactive.

In the case of `CCCCCCCCCCCO`, the outcome was inactive.

For `Cc1c2ccccc2c(C)c2c1ccc1ccccc12`, the result was inactive.

As for `c1ccc(C[n+]2cccc3ccccc32)cc1`, the result was inactive.

`CCCCCc1ccc(N)cc1`: the result was inactive; the AC50 (as a rule, the midpoint of the concentration-response curve, whichever way the signal moves) is 46.8 µM (active) and 40 µM (active) and 53.9 µM (active).

`O=C(O)Cn1c(=O)n(Cc2ccc(Br)cc2F)c(=O)c2ccc(Cl)cc21`: the outcome was inactive.

For `CCCCCCCCOC(=O)c1cc(O)c(O)c(O)c1`, the AC50 was 11.9 µM (active).

Turning to `CC(=O)N1CCN(c2ccc(OC[C@H]3CO[C@](Cn4ccnc4)(c4ccc(Cl)cc4Cl)O3)cc2)CC1`, the outcome was inactive.

`O=C(O)c1ccccc1-n1cc(C(=O)O)c(=O)c2cc(Nc3c(F)cc(F)cc3Cl)c(Cl)cc21`: the result was inactive.

Regarding `Cc1ccc2oc(CN(Cc3ccccc3)C(=O)Nc3c(F)cc(F)cc3F)c(-c3ccc(Cl)cc3)c2c1`, the result was inactive.

Consider `O=C=NCCCCCCN=C=O`, for which the outcome was inactive.

On to `CN1C(=O)N(c2ccccc2Br)Cc2cnc(Nc3ccc4c(c3)OCC(CO)O4)nc21` (configuration not stated), for which the result was inactive.

As to `CCN(Cc1cccnc1)C(=O)c1cccc(Cl)c1[C@]1(C)C(=O)N(Cc2ccc(OC)cc2OC)c2ccc(Cl)cc21`, the outcome was inactive.

For the molecule `CCN(Cc1cccc(S(=O)(=O)O)c1)c1ccc(C(=C2C=CC(=[N+](CC)Cc3cccc(S(=O)(=O)O)c3)C=C2)c2ccccc2S(=O)(=O)[O-])cc1`, the outcome was inactive.

With `CCO[Si](CCCNC(N)=O)(OCC)OCC`, the result was inactive.

Regarding `Cc1cc(F)ccc1-c1cc(N2CC[C@@H](O)[C@H]2CO)ncc1N(C)C(=O)C(C)(C)c1cc(C(F)(F)F)cc(C(F)(F)F)c1`, the result was inactive.

As for `O=C(Nc1ccc(Cl)cc1)Nc1ccc(Cl)c(Cl)c1`, the outcome was inactive.

On to `CCCCCCCCCCCCO`, for which the outcome was inactive.

`COc1cc(C(=O)NC2CCN(C)CC2)ccc1Nc1ncc2c(n1)N(C1CCCC1)CC(F)(F)C(=O)N2C`: the outcome was inactive.

On to `CC(C)(C)c1csc(-c2cc3cc(OCc4ccccc4CC(=O)O)ccc3o2)n1`, for which the outcome was inactive.

Turning to `CCCOC(=O)c1cc(O)c(O)c(O)c1`, the concentration at half-maximal activity (AC50) is 39.8 µM (active).

Turning to `Cc1occc1C(=O)Nc1ccc(C(=O)N2CCC(F)(F)/C(=C\C(=O)N3CCC(N4CCCCC4)CC3)c3ccccc32)cc1`, the AC50 is 26.9 µM (active).
